PubChem BioAssay (Tox21)
Calls of active or inactive are those of the source. The call rests on the fitted dose curve; in most records, active means well fitted inhibition curve with a large enough effect in the repeat runs (not every such curve was filed as active); inconclusive means weak or mixed curves; inactive means flat fitted curve, though single readings scatter.

target: Thyrotropin-releasing hormone receptor (Homo sapiens) (UniProt P34981); experiment: qHTS assay to identify small molecule antagonists of the thyrotropin-releasing hormone receptor (TRHR) signaling pathway (AID 1346877); conditions: TRHR-HEK293, TRH-induced calcium fluorescence, antagonist mode; series mostly up to 51.3 µM
How it was run: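 Cells (TRHR-HEK293) are plated and kept 18 h at 37 °C/5% CO2. A calcium-sensitive dye is added for 2 h, compound follows for 5 min at room temperature, and TRH is then given at 1 nM final.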

Chain of Thyrotropin-releasing hormone receptor (Homo sapiens) (P34981 whole entry, looked up): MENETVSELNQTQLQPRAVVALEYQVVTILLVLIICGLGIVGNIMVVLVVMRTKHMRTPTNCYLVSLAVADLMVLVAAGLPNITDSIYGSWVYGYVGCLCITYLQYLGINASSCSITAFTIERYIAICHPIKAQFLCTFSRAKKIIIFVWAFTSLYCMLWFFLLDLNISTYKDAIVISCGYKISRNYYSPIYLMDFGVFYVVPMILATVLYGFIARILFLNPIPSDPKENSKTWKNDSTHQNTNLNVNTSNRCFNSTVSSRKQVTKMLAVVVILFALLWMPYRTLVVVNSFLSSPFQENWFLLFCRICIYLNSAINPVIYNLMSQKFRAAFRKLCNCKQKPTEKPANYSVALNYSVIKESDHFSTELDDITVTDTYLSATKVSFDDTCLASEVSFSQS

SMILES | outcome
CCOC(=O)CC(=O)c1ccccc1 | inactive
O=S(=O)(O)CCN1CCN(CCO)CC1 | inactive
CC(COC(C)(C)C)OCCCO (centres undefined) | inactive
O=C(O)c1ccc(Cl)cc1Cl | inactive
CC(C)CCCCOC(=O)c1ccccc1C(=O)OCCCCC(C)C | inactive
COc1ccc(-c2cc(=O)c3c(O)cc(O[C@@H]4O[C@H](CO[C@@H]5O[C@@H](C)[C@H](O)[C@@H](O)[C@H]5O)[C@@H](O)[C@H](O)[C@H]4O)cc3o2)cc1O | inactive
CC(C)=CCOC(=O)c1ccccc1 | inactive
CCC(C=O)CC | inactive
Nc1nnc(-c2cccc(Cl)c2Cl)c(N)n1 | inactive
CC1(C)S[C@@H]2[C@H](N=CN3CCCCCC3)C(=O)N2[C@H]1C(=O)O | inactive
C#CC(C)N(C)C(=O)Nc1ccc(Cl)cc1 (centres undefined) | inactive
O=S(=O)(O)c1cc(O)c2ccc(Nc3ccccc3)cc2c1 | inactive
CCCC/C=C\CCCCCCCCCC=O | inactive
C[C@@H](Oc1ccc(CNC(=O)c2cccnc2Oc2ccc3c(c2)OCO3)c(F)c1)C(=O)O | inactive
COc1cc(C(=S)N2CCOCC2)cc(OC)c1OC | inactive
Cc1ccsc1/C=C/C1=NCCCN1C | inactive
OCCCCC(O)CO (centres undefined) | inactive
NNc1nnc(NN)c2ccccc12 | inactive
CC(CN)CC(C)(C)CCN (centres undefined) | inactive
CCCCCCCCCCCCCC | inactive
O=P(O)(O)OP(=O)(O)O | inactive
CC(=O)CCCCn1c(=O)c2c(ncn2C)n(C)c1=O | inactive
CC(=O)N[C@@H](CCC(=O)O)C(=O)O | inactive
CN(C)c1ccc(C=O)cc1 | inactive
